Assay [1] in a line: qHTS assay to identify small molecule antagonists of the thyroid receptor (TR) signaling pathway (AID 743065). Further: nearly all actives have a fitted effect of over 55% in size. Further: potency means the concentration at half of the fitted maximal effect. In outline: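 GH3.TRE-Luc rat pituitary cells (two TREs driving luciferase) were dosed with compound, then stimulated with 1 nM T3 (final) for 23.5 h at 37 C. ONE-Glo luminescence was the read-out, with CellTiter-Fluor fluorescence as the cytotoxicity counter-screen.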

In assay [2] the test system is thyroid hormone receptor (rat, GH3 cells). Briefly: qHTS assay to identify small molecule agonists of the thyroid receptor (TR) signaling pathway (AID 743066; calls by dose curve). On the technique in general: In qHTS, concentration-response curves come from the screen itself.
Assay [3] can be described thus: qHTS assay to identify small molecule antagonists of the estrogen receptor alpha (ER-alpha) signaling pathway - cell viability counter screen (AID 743074; calls by dose curve;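 further: HEK293 cells carrying ER-alpha-UAS-bla reporter stimulated with 17beta-estradiol; nearly all actives have a fitted effect of over 45% in size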; further: potency means the concentration at half of the fitted maximal effect).
The nature of assay [4]: qHTS assay to identify small molecule antagonists of the estrogen receptor alpha (ER-alpha) signaling pathway using the BG1 cell line - cell viability counter screen (AID 743081).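 Further: compound given together with 17beta-estradiol as the ER stimulus; nearly all actives have a fitted effect of over 45% in size.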 Further: potency means the concentration at half of the fitted maximal effect.
Assay [5] addresses Aromatase (Homo sapiens) (UniProt P11511). Briefly: qHTS assay to identify aromatase inhibitors (AID 743083). Further: nearly all actives have a fitted effect of over 55% in size. Further: potency means the concentration at half of the fitted maximal effect.
A short description of assay [6]: qHTS assay to identify small molecule antagonists of the estrogen receptor alpha (ER-alpha) signaling pathway using the BG1 cell line (AID 743080; calls by dose curve;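 further: BG1 cells stimulated with 17beta-estradiol alongside compound; nearly all actives have a fitted effect of over 25% in size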; further: potency means the concentration at half of the fitted maximal effect). In outline:
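Luciferase inhibition measured with ONE-Glo after 30 min at RT in BG1Luc4E2 cells given test compounds and 17beta-estradiol for 21.5 h at 37 C; CellTiter-Fluor viability read in the same wells beforehand.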

For assay [7], the target named is Estrogen receptor (Homo sapiens) (UniProt P03372). The assay is described as follows: qHTS assay to identify small molecule agonists of the estrogen receptor alpha (ER-alpha) signaling pathway (AID 743075; calls by dose curve;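 further: HEK293 GripTite cells with ER-alpha and UAS-driven beta-lactamase reporter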).
Chain of Estrogen receptor (Homo sapiens) (P03372 whole entry, looked up): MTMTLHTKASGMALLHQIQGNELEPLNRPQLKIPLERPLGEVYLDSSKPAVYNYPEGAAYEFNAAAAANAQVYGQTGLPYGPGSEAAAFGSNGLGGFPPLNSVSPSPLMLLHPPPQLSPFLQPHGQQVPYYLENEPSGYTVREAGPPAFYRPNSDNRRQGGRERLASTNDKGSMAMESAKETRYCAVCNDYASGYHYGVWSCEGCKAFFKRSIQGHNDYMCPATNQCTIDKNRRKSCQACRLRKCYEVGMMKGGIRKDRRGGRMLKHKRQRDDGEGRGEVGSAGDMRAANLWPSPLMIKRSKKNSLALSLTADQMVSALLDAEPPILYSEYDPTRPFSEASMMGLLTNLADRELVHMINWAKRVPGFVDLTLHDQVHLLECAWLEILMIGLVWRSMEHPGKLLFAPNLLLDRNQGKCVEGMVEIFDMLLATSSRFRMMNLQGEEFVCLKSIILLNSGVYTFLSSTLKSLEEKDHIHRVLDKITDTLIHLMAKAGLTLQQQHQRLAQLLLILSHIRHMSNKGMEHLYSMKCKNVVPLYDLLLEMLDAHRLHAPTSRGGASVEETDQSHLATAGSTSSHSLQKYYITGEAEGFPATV
The target is the same in assay [8]. Briefly: qHTS assay to identify small molecule agonists of the estrogen receptor alpha (ER-alpha) signaling pathway using the BG1 cell line (AID 743079). Further: nearly all actives have a fitted effect of over 20% in size. Further: potency means the concentration at half of the fitted maximal effect.

Where “and” joins values, the source holds several entries; their conditions need not be identical. Identical values can stand only once. Records with an inconclusive call do not appear. The source holds several records for some structures; these can differ, active in one and inactive in another. Calls of active or inactive are those of the source. Unless noted, the call rests on the fitted dose curve; in most records, active means well fitted curve in the direction sought with a large enough effect in the repeat runs; inconclusive means weak or mixed curves; inactive means no such curve, though single readings can be large; an effect the other way counts as inactive or inconclusive.

Chain of Aromatase (Homo sapiens) (P11511 whole entry, looked up): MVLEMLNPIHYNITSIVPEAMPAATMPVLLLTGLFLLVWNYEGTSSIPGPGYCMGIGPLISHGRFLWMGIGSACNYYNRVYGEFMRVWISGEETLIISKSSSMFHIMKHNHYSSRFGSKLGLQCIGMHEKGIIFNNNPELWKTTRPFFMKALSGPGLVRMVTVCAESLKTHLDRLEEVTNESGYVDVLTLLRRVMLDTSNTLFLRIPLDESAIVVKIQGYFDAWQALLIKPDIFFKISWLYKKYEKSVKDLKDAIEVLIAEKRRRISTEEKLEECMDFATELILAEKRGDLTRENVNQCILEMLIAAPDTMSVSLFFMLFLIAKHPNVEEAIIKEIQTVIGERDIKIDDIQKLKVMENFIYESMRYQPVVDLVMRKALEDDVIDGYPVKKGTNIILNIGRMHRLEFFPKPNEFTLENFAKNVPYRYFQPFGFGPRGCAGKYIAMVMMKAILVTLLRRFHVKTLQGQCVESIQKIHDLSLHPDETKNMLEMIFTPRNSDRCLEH

`O=C(Cl)c1cccc(C(=O)Cl)c1`: the Potency result in assay [1], in assay [2], in assay [3], in assay [4] and in assay [5] was “inactive” in each case.
As for `C[N+]1([O-])CCOCC1`, the Potency entry in assay [1], in assay [2], in assay [3], in assay [4] and in assay [5] was “inactive” in each case.
In the case of `C/C=C/c1ccc(OCC)c(O)c1`, the Potency entry in assay [1], in assay [2], in assay [3], in assay [4] and in assay [5] was “inactive” each time.
For `NC(N)=NC(=O)Cc1c(Cl)cccc1Cl`, the Potency entry in assay [2], in assay [3] and in assay [5] was “inactive” throughout.
On to `CC[C@]1(O)C[C@@H]2CN(CCc3c([nH]c4ccccc34)[C@@](C(=O)OC)(c3cc4c(cc3OC)N(C)[C@H]3[C@@](O)(C(=O)OC)[C@H](OC(C)=O)[C@]5(CC)C=CCN6CC[C@]43[C@@H]65)C2)C1`, for which the Potency is 75 nM (active) and 42.2 nM (active) in assay [1]; 3.35 µM (active) in assay [6]; 15 µM (active) in assay [4]; 21.1 µM (active) in assay [5].
In the case of `CC(C)(C)c1ccc(O)c(C(C)(C)C)c1`, the Potency in assay [1] was 30.5 µM (active) and 24.3 µM (active); in assay [3], 34.5 µM (active) and inactive; in assay [6] it was 48.6 µM (active); in assay [5], 54.3 µM (active) and 54.5 µM (active). Further, the Potency result in assay [4] was “inactive”.
As to `Oc1c(Cl)cc(Cl)c(Cl)c1Cc1c(O)c(Cl)cc(Cl)c1Cl`, the Potency in assay [1] is 10.6 µM (active) and 2.43 µM (active) and 1.93 µM (active); in assay [3] it was 24.5 µM (active) and 4.9 µM (active); in assay [5] it was 10.6 µM (active) and 5.43 µM (active) and 6.11 µM (active). For the same molecule, the Potency entry in assay [2] and in assay [4] was “inactive” each time.
With `CCN(CC)CCOc1ccc(/C(=C(\Cl)c2ccccc2)c2ccccc2)cc1`, the Potency in assay [1] is 6.68 µM (active) and 7.86 µM (active); in assay [3], 39.7 µM (active); in assay [5] it was 3.35 µM (active) and 1.4 µM (active). For the same molecule, the Potency result in assay [2] and in assay [4] was “inactive” throughout.
Consider `CC(=O)Nc1ccc(C(=O)CCl)cc1`, for which the Potency entry in assay [3], in assay [4] and in assay [5] was “inactive” in each case.
Regarding `CC(C)(c1ccccc1)c1ccc(Nc2ccc(C(C)(C)c3ccccc3)cc2)cc1`, the Potency result in assay [1], in assay [2], in assay [7], in assay [8], in assay [6] and in assay [4] was “inactive” in each case. Besides, the Potency entry in assay [5] was “inactive”.
Turning to `CCCCC(CC)COC(=O)CC(C(=O)OCC(CC)CCCC)S(=O)(=O)O` (configuration not stated), the Potency entry in assay [2], in assay [7], in assay [6], in assay [4] and in assay [5] was “inactive” each time. Further, the Potency in assay [3] is 47.1 µM (active) and inactive; in assay [8], “inactive and 15 µM (active)”.
Turning to `CCc1cc(C(C)(C)C)c(O)c(C(C)(C)C)c1`, the Potency entry in assay [2], in assay [3], in assay [4] and in assay [5] was “inactive” each time.
As to `CCC(=O)/C=C/C1C(C)=CCCC1(C)C` (configuration not stated), the Potency result in assay [1], in assay [2], in assay [3], in assay [4] and in assay [5] was “inactive” throughout.
Consider `CC[C@H]1CN2CCc3cc(OC)c(OC)cc3[C@@H]2C[C@@H]1C[C@H]1NCCc2cc(OC)c(OC)cc21`, for which the Potency is 37.6 nM (active) and 38.7 nM (active) in assay [1]; 9.72 µM (active) in assay [4]; 237 nM (active) and 244 nM (active) in assay [5]. Besides, the Potency entry in assay [2] and in assay [3] was “inactive” in each case.
For the molecule `CCC(CO)(CO)COCC(CC)(CO)CO`, the Potency result in assay [1], in assay [2], in assay [4] and in assay [5] was “inactive” throughout.
With `CC(C)(C)NC(=O)[C@@H]1CN(Cc2cccnc2)CCN1C[C@@H](O)C[C@@H](Cc1ccccc1)C(=O)N[C@H]1c2ccccc2C[C@H]1O`, the Potency result in assay [2], in assay [3] and in assay [4] was “inactive” in each case. In assay [5], the Potency was 29.8 µM (active) and inactive.
Turning to `CC1COc2c(N3CCN(C)CC3)c(F)cc3c(=O)c(C(=O)O)cn1c23` (configuration not stated), the Potency result in assay [1], in assay [2], in assay [3], in assay [4] and in assay [5] was “inactive” throughout.
With `OCCN1CCNCC1`, the Potency result in assay [7], in assay [8], in assay [6], in assay [4] and in assay [5] was “inactive” throughout.
On to `CCOC(=O)C(C)C(C)=O` (configuration not stated), for which the Potency result in assay [1], in assay [2], in assay [3], in assay [4] and in assay [5] was “inactive” in each case.
As for `O=C1CC2(CCCC2)CC(=O)N1CCCCN1CCN(c2ncccn2)CC1`, the Potency result in assay [2], in assay [3] and in assay [4] was “inactive” throughout.
For `c1ccc2n[nH]nc2c1`, the Potency entry in assay [1], in assay [2], in assay [3], in assay [4] and in assay [5] was “inactive” in each case.
For `O=C(O)c1cn(-c2ccc(F)cc2)c2cc(N3CCNCC3)c(F)cc2c1=O`, the Potency entry in assay [1], in assay [2], in assay [3], in assay [4] and in assay [5] was “inactive” in each case.
Take `Nc1cc(S(=O)(=O)O)cc2cc(S(=O)(=O)O)cc(O)c12`: the Potency result in assay [3], in assay [4] and in assay [5] was “inactive” in each case.
As to `CCN(CC)c1ccc2c(C)cc(=O)oc2c1`, the Potency entry in assay [2], in assay [8], in assay [6] and in assay [5] was “inactive” throughout. Also, the Potency in assay [3] was 49.4 µM (active) and inactive.
Turning to `O=Cc1ccc(Cl)cc1`, the Potency entry in assay [1], in assay [2], in assay [3], in assay [4] and in assay [5] was “inactive” each time.
Turning to `CC(COc1ccccc1)N(CCCl)Cc1ccccc1` (configuration not stated), the Potency result in assay [3], in assay [4] and in assay [5] was “inactive” in each case.
Consider `N[C@@H]1CONC1=O`, for which the Potency result in assay [4] and in assay [5] was “inactive” each time.
